ELG1 repair inh = qHTS screen for small molecules that inhibit ELG1-dependent DNA repair in human embryonic kidney (HEK293T) cells expressing luciferase-tagged ELG1; HEK293T ELG1-luciferase reporter, luminescence, 16 h; DNA damage induced by 5-fluorouridine; Potency, µM (titrated, usually from 46.1 µM), most hits filed as inhibitors; actives 2.3% (n = 330,000); AID 504467, 2011; also: nearly all actives have a fitted effect of over 55% in size
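HEK293T cells expressing luciferase-tagged ELG1 (2,000/well) received 5-Fluorouridine plus compound or DMSO for 16 hr at 37 °C. Luciferase was read by ONE-Glo luminescence after 30 min at room temperature.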
HT1080NT lethal = qHTS for induction of synthetic lethality in tumor cells producing 2HG: qHTS for the HT-1080-NT fibrosarcoma cell line | HT-1080-NT fibrosarcoma viability, CellTiter-Glo ATP luminescence, 48 h | Potency, µM (highest dose often 46.1 µM), hits mostly cytotoxic | actives 1.6% (n = 360,000) | AID 686970, 2013;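 also: NT is the 2HG producing partner of a matched IDH1 knockdown line; nearly all actives have a fitted effect of over 55% in size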
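HT-1080-NT; 750 cells/well; 5% FBS RPMI; 48 h compound, 37 degrees C; CellTiter-Glo luminescence; curve fitting and curve-class assignment.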
HT1080 IDH1KD tx = qHTS for induction of synthetic lethality in tumor cells producing 2HG: qHTS for the HT-1080-IDH1KD cell line; HT-1080 IDH1 knockdown viability, ATP luminescence, 48 h; Potency, µM (highest dose often 46.1 µM), actives largely listed as cytotoxic; actives 2% (n = 360,000); AID 686971, 2013
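Assay cells: HT-1080 with IDH1 knockdown, 750 per well, RPMI/5% FBS. Exposure: 48 h at 37 °C following 2 h pre-incubation. Read: CellTiter-Glo luminescence; fitted concentration-response, curve class assigned.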
DT40 TDP1 no CPT = qHTS for Inhibitors of human tyrosyl-DNA phosphodiesterase 1 (TDP1): qHTS in cells in absence of CPT; DT40 Tdp1-/- hTDP1 cells, no CPT, ATP luminescence, 48 h; Potency, µM (highest dose often 46.2 µM), actives largely listed as inhibitors; actives 15% (n = 420,000); AID 686978, 2013; also: nearly all actives have a fitted effect of over 55% in size
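Growth kinetics read by CellTiter-Glo luminescence after ≥48 hr at 37 °C. Cells: DT40 Tdp1-/- stably carrying human TDP1, 400 per well, compound exposure in the absence of CPT (DMSO vehicle).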
IL1B secr inh = qHTS for Inhibitors of Inflammasome Signaling: IL-1-beta AlphaLISA Primary Screen; THP-1 LPS/ATP IL-1B secretion, AlphaLISA, 16 h; stronger effect = lower value; activity change, % at 57.5 µM; actives 4.7% (n = 360,000); AID 743279, 2014; in the data active = activity change below about -50%; inconclusive = mostly about -30% to -49%
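THP-1 cells pretreated 1 hr with compounds (up to 57.5 uM final), then stimulated with LPS (250 ng/mL final) plus ATP (1.25 mM final); secreted IL-1B measured by AlphaLISA after 16 hr, decreased signal indicating inhibition.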
DT40 TDP1 CPT = qHTS for Inhibitors of human tyrosyl-DNA phosphodiesterase 1 (TDP1): qHTS in cells in presence of CPT; actives 12% (n = 420,000); chicken DT40 Tdp1-/-;hTDP1 cells + 20 nM CPT, ATP luminescence, 48 h; Potency, µM (highest dose often 46.2 µM), actives largely listed as inhibitors; also: nearly all actives have a fitted effect of over 55% in size
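Cell growth measured by CellTiter-Glo luminescence after a minimum 48 h, 37 C compound exposure with 20 nM CPT in Tdp1-knockout DT40 cells stably expressing hTDP1, seeded 400/well; qHTS titration format.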
Each line names hits and unclear results; the compound was inactive in the other large screens. The list is not random: actives were taken first. Their share in the collection is about 19%. Unless noted, calls follow the shape of the dose curve; as a rule, active = well fitted curve in the direction sought with a large enough effect; inconclusive = small, poorly fitted or top-dose-only effect, or another doubt; inactive = no such curve, though single readings can be large; an effect the other way counts as inactive or inconclusive.

COc1cc(CN2C[C@@H](CO)O[C@@H](n3cnc4c(NCc5ccc(F)cc5)ncnc43)C2)cc(OC)c1OC	DT40 TDP1 no CPT inconclusive, IL1B secr inh -69, DT40 TDP1 CPT 16µM (no result: ELG1 repair inh)
CC(NC(=O)c1cccnc1)c1nnc2n1CCN(Cc1ccc(-c3ccccc3Cl)o1)CC2 (stereo not given)	none (no result: ELG1 repair inh, HT1080NT lethal, HT1080 IDH1KD tx, IL1B secr inh)
CCc1ccc(C2=NN(CCC(=O)NC(C)CCc3ccccc3)C(=O)CC2)cc1 (stereo not given)	DT40 TDP1 no CPT inconclusive, IL1B secr inh -52, DT40 TDP1 CPT inconclusive
CCCN(CCC)S(=O)(=O)c1ccc(C)cc1	none
O=C(CN1CCN(S(=O)(=O)c2ccc(F)cc2)CC1)Nc1cc(C(F)(F)F)ccc1Cl	ELG1 repair inh 26µM, DT40 TDP1 no CPT inconclusive, DT40 TDP1 CPT 21µM
COc1ccc(O)c(-c2nc(N)nc(N)n2)c1	DT40 TDP1 no CPT 18.4µM, IL1B secr inh -97.7, DT40 TDP1 CPT 16.4µM
COc1ccc(-n2nc(C(=O)NCCc3cccc(C)c3)c3c4ccccc4n(C)c3c2=O)cc1Cl	none (no result: ELG1 repair inh, HT1080NT lethal, HT1080 IDH1KD tx, IL1B secr inh)
COc1ccc(OC)c(NC(=O)c2ccc(OCC(=O)N3CCOCC3)c(OC)c2)c1	DT40 TDP1 no CPT inconclusive
Cc1ccc(-n2cc3c(-c4cccc(Br)c4)nnc(C)c3n2)cc1	DT40 TDP1 no CPT inconclusive, DT40 TDP1 CPT 26µM
Cc1cc(-c2ccccc2)n(-c2ccc(C(=O)N3CCN(c4ncccn4)CC3)cc2)n1	ELG1 repair inh 6.51µM, DT40 TDP1 no CPT inconclusive, DT40 TDP1 CPT inconclusive
N#CC(c1cccc([N+](=O)[O-])c1)C(CC(=O)c1ccccc1)c1ccccc1 (stereo not given)	DT40 TDP1 no CPT 23.1µM, DT40 TDP1 CPT 18.4µM (no result: ELG1 repair inh)
COc1cc(/C=C(/C#N)C(=O)Nc2ccccc2)c(Br)cc1OCc1ccc(C(=O)O)cc1	ELG1 repair inh inconclusive, HT1080NT lethal inconclusive, HT1080 IDH1KD tx inconclusive, DT40 TDP1 no CPT inconclusive
CCCc1nnc(NC(=O)CCC(=O)Nc2ccc(Br)cc2)s1	ELG1 repair inh inconclusive
COc1cccc(Nc2nc(N)c([N+](=O)[O-])c(N3CCOCC3)n2)c1	ELG1 repair inh 23.1µM, DT40 TDP1 no CPT 23.1µM, DT40 TDP1 CPT inconclusive
COc1cc(C(=O)NC(c2ccc(Cl)cc2)c2cc(Cl)c3cccnc3c2O)cc(OC)c1OC (stereo not given)	DT40 TDP1 no CPT 5.2µM, DT40 TDP1 CPT 10µM (no result: ELG1 repair inh, HT1080NT lethal, HT1080 IDH1KD tx, IL1B secr inh)
Cc1ccc(Nc2nc(N)c([N+](=O)[O-])c(N3CCCC(C)C3)n2)cc1C (stereo not given)	DT40 TDP1 no CPT inconclusive, IL1B secr inh -98.0, DT40 TDP1 CPT inconclusive
O=C(OCC1CCCO1)c1ccc2c(c1)N(Cc1ccccc1F)C(=O)c1ccccc1S2(=O)=O (stereo not given)	none (no result: ELG1 repair inh, HT1080NT lethal, HT1080 IDH1KD tx, IL1B secr inh)
COc1ccc(CN2C[C@@H](CO)O[C@@H](n3cnc4c(NCc5cc(OC)c(OC)c(OC)c5)ncnc43)C2)cc1	DT40 TDP1 no CPT inconclusive, DT40 TDP1 CPT inconclusive (no result: ELG1 repair inh)
COC(=O)c1ccc2nc(-c3ccc(F)cc3)c(Cc3ccccc3C(F)(F)F)n2c1	none (no result: ELG1 repair inh)
O=C(NCc1ccccc1Br)c1cccs1	DT40 TDP1 CPT inconclusive (no result: ELG1 repair inh)
C=CCNc1nc(-c2cc3ccccc3o2)cs1	ELG1 repair inh inconclusive, IL1B secr inh -95
CC1(C(=O)Nc2cccc3ccccc23)CCN1C(=O)Cc1ccccc1Cl (stereo not given)	DT40 TDP1 no CPT inconclusive, DT40 TDP1 CPT inconclusive (no result: ELG1 repair inh)

Source: PubChem
